Compounds with a hit are over-represented: about 12% of the library has one in this group of screens.
G9a inh: blocks human histone lysine methyltransferase G9a; Q96KQ7; G9a H3K9 monomethylation, AlphaScreen, 2 h; Potency, µM (highest dose often 102 µM), inactives show top-dose activity, negative = inhibition, most hits filed as inhibitors; 350,000 compounds, 8.8% hits; AID 504332; further: potency means the concentration at half of the fitted maximal effect; on the % scale 0 is the no-effect control and ±100 the full control effect; nearly all actives have a fitted effect of over 75% in size
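Methyltransferase reactions run at room temperature for 2 h (20 nM enzyme, 500 nM biotin-H3K9 peptide, 20 uM SAM) after a 15 min compound preincubation; product detected by AlphaScreen beads and anti-H3K9me1 antibody.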
BAZ2B block: BAZ2B (human) inhibition. Q9UIF8. AlphaScreen BAZ2B-H3K14Ac peptide displacement. Potency, µM (series often up to 114 µM), inactives show top-dose activity change, negative = inhibition, usual class: inhibitors. 360,000 compounds, 4.4% hits. AID 504333; further: potency means the concentration at half of the fitted maximal effect; on the % scale 0 is the no-effect control and ±100 the full control effect; nearly all actives have a fitted effect of over 60% in size
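Protein-peptide AlphaScreen: BAZ2B 50 nM, b-H3K14Ac 50 nM, 1x PBS pH 7.4 + 0.01% Tween-20. Preincubation 30 min RT; cpd 30 min RT (top 110 uM); beads 20 min RT, light-protected.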
JMJD2A Tudor inh: blocks the human JMJD2A Tudor domain. 390,000 compounds, 4.4% hits. Potency, µM (highest dose often 114 µM), for inactives: at the top dose activity change, negative = inhibition, actives largely listed as inhibitors. AlphaScreen JMJD2A-Tudor / H3K4me3 peptide binding. O75164; further: potency means the concentration at half of the fitted maximal effect; on the % scale 0 is the no-effect control and ±100 the full control effect; nearly all actives have a fitted effect of over 50% in size
Target sequence (O75164 whole entry, looked up, the tested form may be a part): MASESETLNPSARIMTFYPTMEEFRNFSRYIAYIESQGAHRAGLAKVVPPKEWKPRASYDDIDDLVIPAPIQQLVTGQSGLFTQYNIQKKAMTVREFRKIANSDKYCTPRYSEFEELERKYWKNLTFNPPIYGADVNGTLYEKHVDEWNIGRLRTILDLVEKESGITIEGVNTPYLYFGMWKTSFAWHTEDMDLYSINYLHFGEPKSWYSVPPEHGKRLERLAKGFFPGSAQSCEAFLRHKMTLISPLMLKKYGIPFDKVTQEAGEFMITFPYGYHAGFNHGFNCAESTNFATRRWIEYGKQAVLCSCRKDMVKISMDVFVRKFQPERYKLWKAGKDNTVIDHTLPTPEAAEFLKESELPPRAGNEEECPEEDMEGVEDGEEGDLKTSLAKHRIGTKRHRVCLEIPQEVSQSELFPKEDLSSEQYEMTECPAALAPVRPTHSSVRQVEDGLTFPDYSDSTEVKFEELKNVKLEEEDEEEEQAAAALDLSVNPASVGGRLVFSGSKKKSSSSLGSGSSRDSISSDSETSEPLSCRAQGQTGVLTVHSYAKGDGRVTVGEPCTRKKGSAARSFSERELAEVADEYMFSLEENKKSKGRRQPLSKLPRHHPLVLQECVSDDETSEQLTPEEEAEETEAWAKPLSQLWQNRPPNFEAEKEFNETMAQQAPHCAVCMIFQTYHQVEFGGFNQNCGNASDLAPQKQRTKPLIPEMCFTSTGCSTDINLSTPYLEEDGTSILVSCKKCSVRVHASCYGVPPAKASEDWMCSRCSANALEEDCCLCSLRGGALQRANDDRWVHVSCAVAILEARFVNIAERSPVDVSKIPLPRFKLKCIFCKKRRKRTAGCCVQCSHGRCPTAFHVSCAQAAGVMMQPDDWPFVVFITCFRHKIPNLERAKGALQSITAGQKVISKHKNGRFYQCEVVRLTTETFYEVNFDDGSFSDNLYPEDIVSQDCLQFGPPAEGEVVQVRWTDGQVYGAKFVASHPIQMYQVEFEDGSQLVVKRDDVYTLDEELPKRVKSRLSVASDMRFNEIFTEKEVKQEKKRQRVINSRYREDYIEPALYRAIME
Sfp PPTase inh: Sfp phosphopantetheinyl transferase inhibition; 310,000 compounds, 3.5% hits; AID 1490; Biochemical Sfp PPTase activity, qHTS; Potency, µM, without a hit: largest response in the series, negative = inhibition, most hits filed as inhibitors; Q9F4F7;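 further: the enzyme is Sfp with the accession as filed and its product quenches rhodamine fluorescence; potency means the concentration at half of the fitted maximal effect; 0% = enzyme reaction without inhibitor and -100% = no enzyme wells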
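Fluorescence-quenching assay: 15 nM Sfp-PPTase preincubated 15 min at room temperature with compound, then 5 uM rhodamine-CoA and 12.5 uM BHQ-2-labelled YbbR peptide added. Fluorescence (ex 525/em 598 nm) read at start and after 30 min; difference gives rate.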
L3MBTL1 inh: blocks human L3MBTL1; AlphaScreen L3MBTL1–H3K9me1 peptide binding; 230,000 compounds, 0.66% hits; Potency, µM (top dose mostly 57.1 µM), without a hit: at the top dose activity, negative = inhibition, actives largely listed as inhibitors; Q9Y468; further: potency means the concentration at half of the fitted maximal effect; on the % scale 0 is the no-effect control and ±100 the full control effect; nearly all actives have a fitted effect of over 60% in size
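Read-out is AlphaScreen signal from streptavidin donor and nickel chelate acceptor beads (10 ug/mL final each) bridging L3MBTL1 (50 nM) and biotinylated K9-monomethylated H3(1-15) peptide (75 nM), after 30 min compound exposure at room temperature.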
HP1b binding inh: blocks HP1-beta chromodomain binding to methylated histone tails. Potency, µM (doses to about 114 µM), for the others: at the highest dose activity change, negative = inhibition, hits mostly inhibitors. AlphaScreen HP1-beta / biotin-H3K9me3 peptide binding. 390,000 compounds, 0.56% hits; further: potency means the concentration at half of the fitted maximal effect; nearly all actives have a fitted effect of over 70% in size
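AlphaScreen: HP1-beta (50 nM) preformed 30 min with biotin-H3(1-18)K9me3 peptide (50 nM) in PBS pH 7.4, 0.01% Tween-20. Compound added for 30 min at RT, then streptavidin donor/nickel chelate acceptor beads (10 ug/mL) for 30 min.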
Sfp PPTase conf: confirmation of Bacillus subtilis Sfp PPTase inhibitors | shares compounds with Sfp PPTase inh | Sfp PPTase enzymatic assay, qHTS titration | Potency, µM (doses to about 114 µM), without a hit: top-dose activity change, negative = inhibition, usual class: inhibitors | 380 compounds, 79% hits;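 further: potency means the concentration at half of the fitted maximal effect; plate controls were uninhibited Sfp reaction for no effect and no enzyme control for full effect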
Sfp gel assay: Inhibits B. subtilis Sfp phosphopantetheinylation | purified Sfp, gel-based phosphopantetheinylation read-out | Potency, µM, hits mostly inhibitors | shares compounds with Sfp PPTase inh | AID 2707 | 210 compounds, 20% hits;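 active means potency below 100 µM; inconclusive means dose-dependent response but potency above 100 µM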;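 further: band intensities scaled against SCH202676 control wells before curve fitting; potency is an IC50 for inhibitors of Sfp transfer activity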
An asterisk follows results filed as active; [ ] = remark or other dose. Unless noted, the call rests on the fitted dose curve; in most records, active means well fitted curve in the direction sought with a large enough effect; inconclusive means small, poorly fitted or top-dose-only effect, or another doubt; inactive means no such curve, though single readings can be large; an effect the other way counts as inactive or inconclusive.

How did COC(=O)CNC(=O)C1Nc2ccc(OC(F)(F)F)cc2C2C=CCC12 (stereo not drawn) do in these assays?
JMJD2A Tudor inh: -17%; HP1b binding inh: 38%

Results for NS(=O)(=O)c1cc2c(cc1Cl)N[C@H](Cc1ccccc1)NS2(=O)=O ?
G9a inh: 20%[59 µM]; Sfp PPTase inh: 4%

What do the screens show for `CCOc1ccc2nc(SCC(=O)c3ccc(C)s3)sc2c1`?
G9a inh: inconclusive; BAZ2B block: 24%; JMJD2A Tudor inh: -2%; Sfp PPTase inh: 18µM*; HP1b binding inh: 79%; Sfp PPTase conf: inconclusive; Sfp gel assay: inactive

What do the screens show for `CN1CCc2cccc3c2[C@@H]1Cc1ccc(O)c(O)c1-3`?
G9a inh: 2µM*; BAZ2B block: 35µM*; JMJD2A Tudor inh: 13µM*; Sfp PPTase inh: 63µM*; L3MBTL1 inh: -25%; HP1b binding inh: inconclusive; Sfp PPTase conf: 59µM*; Sfp gel assay: 56µM*

How did CN(C(=O)C1CCC(=O)N(CCCN2CCCC2=O)C1)C(C1CC1)C1CC1 (stereo not drawn) do in these assays?
G9a inh: 10%; BAZ2B block: -16%; JMJD2A Tudor inh: -11%; Sfp PPTase inh: 7%; HP1b binding inh: 51%

How did O=C(NCc1ccco1)c1cc2c(s1)CCCCC2 do in these assays?
G9a inh: -5%[59 µM]; BAZ2B block: inconclusive; JMJD2A Tudor inh: -29%; Sfp PPTase inh: 3.5µM*; L3MBTL1 inh: inconclusive; HP1b binding inh: 8%; Sfp PPTase conf: inconclusive

What do the screens show for `CCOC(=O)c1cc(-c2ccco2)nc2c1c(C)nn2CCC#N`?
G9a inh: 11µM*; BAZ2B block: -7%; JMJD2A Tudor inh: -16%; Sfp PPTase inh: 28µM*; L3MBTL1 inh: -5%; HP1b binding inh: 25%; Sfp PPTase conf: 47µM*; Sfp gel assay: inactive

How did O=C1CN(CC(=O)N2CCOCC2)c2ccccc2O1 do in these assays?
G9a inh: -13%[2.33 µM]; BAZ2B block: inconclusive; Sfp PPTase inh: 3.5µM*; L3MBTL1 inh: -11%; Sfp PPTase conf: 3%

What do the screens show for `Fc1ccccc1C1CC(c2ccco2)=Nc2ccccc2S1` (stereo not drawn)?
G9a inh: 5%[12.7 µM]; BAZ2B block: inconclusive; JMJD2A Tudor inh: inconclusive; Sfp PPTase inh: 3.5µM*; HP1b binding inh: -11%; Sfp PPTase conf: 33µM*; Sfp gel assay: inactive

What do the screens show for `Cc1cccc(NC(=O)c2oc3ccccc3c2NC(=O)c2cc(=O)c3ccc(C)cc3o2)c1`?
G9a inh: inconclusive; BAZ2B block: 2%; JMJD2A Tudor inh: -11%; HP1b binding inh: -1%

How did Cc1nc2cnc(N(C)C)nc2n(C[C@H]2CCCO2)c1=O do in these assays?
G9a inh: 4%[0.501 µM]; Sfp PPTase inh: 19%

How did CCOC(=O)C1(CCOc2ccccc2)CCN(Cc2ccc(OC)c(O)c2)CC1 do in these assays?
BAZ2B block: 10%; JMJD2A Tudor inh: -24%; Sfp PPTase inh: 18%; L3MBTL1 inh: 24%; HP1b binding inh: 19%

What do the screens show for `CCOc1cc(CNc2ccc(O)cc2)ccc1OCc1ccc(Cl)cc1`?
G9a inh: inconclusive; BAZ2B block: -33%; JMJD2A Tudor inh: -36%; HP1b binding inh: inconclusive

What do the screens show for `COc1cc2c(cc1OC)-c1cc3cc(OC)c(OC)cc3c(=O)n1CC2`?
Sfp PPTase inh: 16%

Results for Clc1ccc(C[n+]2csc3ccccc32)cc1 ?
G9a inh: inconclusive; BAZ2B block: 50µM*; JMJD2A Tudor inh: 50µM*; Sfp PPTase inh: 4µM*; L3MBTL1 inh: 0%; HP1b binding inh: 23%; Sfp PPTase conf: 8.3µM*; Sfp gel assay: 2.1µM*

Results for Cc1nc(-c2cc(-c3nc(-c4ccc(C(C)(C)C)cc4)no3)no2)cs1 ?
G9a inh: 121%; BAZ2B block: 4%; JMJD2A Tudor inh: 31%; Sfp PPTase inh: 40µM*; L3MBTL1 inh: 0%; HP1b binding inh: 76%; Sfp PPTase conf: 15µM*; Sfp gel assay: inactive

Results for CC(C)(C)c1nnc(NC(=O)C2CCN(C(=O)c3ccccc3)CC2)s1 ?
JMJD2A Tudor inh: -10%; HP1b binding inh: 23%

Results for CCCc1nnc(NC(=O)CCC(=O)N2CCC(C)CC2)s1 ?
G9a inh: 11%; BAZ2B block: 4%; JMJD2A Tudor inh: -15%; Sfp PPTase inh: 2%; HP1b binding inh: 19%

What do the screens show for `Cc1ccc(NCc2ccc(O)c3ncccc23)cc1`?
G9a inh: 5µM*; BAZ2B block: -25%; JMJD2A Tudor inh: 8.9µM*; Sfp PPTase inh: 3.5µM*; L3MBTL1 inh: -25%; HP1b binding inh: inconclusive; Sfp PPTase conf: inconclusive

How did O=C(COC(=O)C1CCN(S(=O)(=O)c2cccs2)CC1)c1ccc2c(c1)OCCO2 do in these assays?
G9a inh: 18%; BAZ2B block: 25%; JMJD2A Tudor inh: 3%; Sfp PPTase inh: -1%; L3MBTL1 inh: 3%; HP1b binding inh: 21%

How did CCC(CO)[n+]1c(C)cc(/C=C2\Sc3ccccc3N2Cc2ccccc2)cc1C (stereo not drawn) do in these assays?
G9a inh: inconclusive; BAZ2B block: 4%; JMJD2A Tudor inh: -3%; Sfp PPTase inh: 35µM*; L3MBTL1 inh: 34%; HP1b binding inh: 23%; Sfp PPTase conf: 53µM*; Sfp gel assay: inconclusive

Results for COc1cc2c(cc1OC)C(=O)N(C)CC2 ?
G9a inh: 4%[59 µM]; BAZ2B block: -2%; JMJD2A Tudor inh: -6%; Sfp PPTase inh: 23%; L3MBTL1 inh: 8%; HP1b binding inh: 53%

Results for c1csc(-c2nn3c(C4COc5ccccc5O4)nnc3s2)c1 (stereo not drawn) ?
G9a inh: 5µM*; BAZ2B block: -3%; JMJD2A Tudor inh: -32%; Sfp PPTase inh: 7.9µM*; L3MBTL1 inh: -11%; HP1b binding inh: -35%; Sfp PPTase conf: 24µM*

Results for O=C(CCl)Nc1cccc(S(=O)(=O)NC2=NCCCCC2)c1 ?
JMJD2A Tudor inh: -3%; L3MBTL1 inh: 0%; HP1b binding inh: 37%
